# Only some compounds are listed: those with a hit (about 1.7% of all), similar ones and a draw of the others.
# RecA intein inh: blocks M. tuberculosis RecA intein splicing; P9WHJ3; cell-free RecA intein splicing, fluorescence; inhibition, % (concentration not given with the values); hit rate 0.75% among 290,000; in the data active = inhibition above about 30%
# Target sequence (P9WHJ3 whole entry, looked up): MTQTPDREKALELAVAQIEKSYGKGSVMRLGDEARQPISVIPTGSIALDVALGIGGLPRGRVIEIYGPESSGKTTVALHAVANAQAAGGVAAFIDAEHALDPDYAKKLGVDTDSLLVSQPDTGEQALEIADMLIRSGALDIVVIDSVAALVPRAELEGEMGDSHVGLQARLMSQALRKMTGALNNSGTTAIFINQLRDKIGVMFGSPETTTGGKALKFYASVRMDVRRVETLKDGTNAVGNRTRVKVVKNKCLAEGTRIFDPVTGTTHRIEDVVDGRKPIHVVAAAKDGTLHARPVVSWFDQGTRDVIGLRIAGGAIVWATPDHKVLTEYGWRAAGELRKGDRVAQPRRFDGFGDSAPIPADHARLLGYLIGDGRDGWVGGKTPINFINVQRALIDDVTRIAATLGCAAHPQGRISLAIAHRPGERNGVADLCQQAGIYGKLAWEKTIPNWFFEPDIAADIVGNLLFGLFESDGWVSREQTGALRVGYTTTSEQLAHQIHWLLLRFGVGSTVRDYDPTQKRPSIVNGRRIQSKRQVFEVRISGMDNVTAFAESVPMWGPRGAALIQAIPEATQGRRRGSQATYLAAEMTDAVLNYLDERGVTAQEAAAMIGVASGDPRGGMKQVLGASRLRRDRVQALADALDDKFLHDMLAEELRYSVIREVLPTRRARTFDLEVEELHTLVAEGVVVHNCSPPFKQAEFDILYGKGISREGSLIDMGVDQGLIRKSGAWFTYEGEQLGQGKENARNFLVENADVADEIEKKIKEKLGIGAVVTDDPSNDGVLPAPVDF
# CCHFV vOTU inh: CCHFV vOTU protease inhibition; Pep-AMC fluorescence; inhibition, % at 11.5 µM; hit rate 0.55% among 370,000; in the data active = inhibition above about 30%
# Mtb hypoxia inh: reduces hypoxia-regulated biosensor signal in M. tuberculosis. fluorescence inhibition, % (concentration not given with the values). hit rate 0.1% among 300,000. M. tuberculosis hypoxia-regulated fluorescent reporter, fluorescence; in the data active = fluorescence inhibition mostly above about 23%, no sharp cut-off; inactive = mostly below about 17%
# Mtb bLac sens: beta-lactam sensitization of Mtb H37Rv | M. tuberculosis H37Rv growth with meropenem, percent inhibition | inhibition, % at 25 µM | hit rate 0.27% among 330,000; call rule not given here;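 also: growth measured after seven days incubation then overnight dye step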
# PfHsp40 yeast: restores yeast growth despite PfHsp40 toxicity | S. cerevisiae expressing PfHsp40, growth rescue, ATP luminescence | growth rescue, % at 12.5 µM | hit rate 0.68% among 340,000; in the data active = growth rescue above about 28%, passing the limit was not always enough;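 also: yeast W303a lacking pdr1 and pdr3 grown in galactose medium; growth measured after three days at 30 °C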
# Numbers stand for hits; 0 = inactive; - = not tested or not shown.
SMILES,RecA intein inh,CCHFV vOTU inh,Mtb hypoxia inh,Mtb bLac sens,PfHsp40 yeast
Cc1cc(C(=O)Nc2cccc3c2OC(CN(C)S(=O)(=O)c2ccccc2)C(C)CN(C(C)CO)C3=O)n(C)n1 (stereo unspecified),-,-,0,-,-
COc1cccc(C2C3=C(CCCC3=O)Nc3[nH]n(-c4ccccc4)c(=O)c32)c1 (stereo unspecified),0,0,0,0,0
O=C(Cn1cnc2ccccc2c1=O)c1cccs1,0,0,0,0,41.3
O=[N+]([O-])c1ccc(/C=N/NC(=S)Nc2ccc(Cl)cc2Cl)s1,-,0,-,0,240.1
Cc1cc(N)n(-c2ccc([N+](=O)[O-])cc2)n1,0,0,0,0,0
O=C(NC(C(=O)N/N=C/c1cc([N+](=O)[O-])ccc1O)c1n[nH]c(=O)c2ccccc12)c1ccccc1 (stereo unspecified),0,0,-,0,82
O=C(/C=C/c1ccco1)Nc1scc(-c2ccccc2)c1C(=O)O,0,0,0,0,0
O=C(NCc1ccco1)/C(=C/c1ccc(C(F)(F)F)cc1)c1nc2ccccc2[nH]1,0,0,0,0,0
COc1ccc(C2=CSC(N=Cc3ccc(F)cc3)=NN2)cc1,-,-,39,-,-
COc1ccc(-c2csc(NC(=O)c3ccccc3Br)c2C(=O)O)cc1,0,0,0,0,57.8
C(=N\N1CCOCC1)/c1ccsc1,0,0,-,0,93.7
O=C(Nc1cccc(Cl)c1)c1cc(N=Nc2ccc([N+](=O)[O-])cc2Cl)ccc1O,0,0,70,0,0
CCCN(CC(=O)Nc1ccccc1C)C(=O)CCl,-,0,35,0,0
O=c1[nH]c(CN2CCN(c3ccccc3O)CC2)nc2scc(-c3ccccc3Cl)c12,0,0,0,0,29
COc1ccc(N2C(=O)C(Cl)=C(Nc3ccccc3O)C2=O)cc1,-,0,0,0,82.1
OCCCNc1nc(-c2ccc(Cl)cc2)nnc1-c1ccc(Br)cc1,0,0,0,0,28.4
O=C(Nc1ccc(Cl)cc1)NC1CCCC1Cc1ccco1 (stereo unspecified),0,-,0,0,0
Cc1ccc(S(=O)(=O)N(CCCO)CC(O)CON=C2c3ccccc3-c3ccccc32)cc1 (stereo unspecified),0,0,0,0,29
CCOc1cccc(N)c1,-,-,0,0,0
COc1cc(C(C)=NNC(=O)CSc2nc3ccccc3n2C)ccc1O,-,-,0,-,-
O=C(C1CCC(C(=O)N2CCc3ccccc32)CC1)N1CCc2ccccc21 (stereo unspecified),0,0,-,0,0
CC(C)COC(=O)c1cc(-c2ccc(C=Nn3cnnc3)o2)ccc1Cl,-,-,0,-,-
Cc1ccc2c(c1)C1C=CCC1C(C(=O)O)N2 (stereo unspecified),0,-,-,0,-
CCCCCCCCCCCCCCCC(=O)OC(CC(=O)O)C[N+](C)(C)C (stereo unspecified),-,0,0,0,125
O=C(Nc1cccc(Cl)c1)ON=C1c2ccccc2-c2ccccc21,0,0,0,0,37
SMILES,RecA intein inh,CCHFV vOTU inh,Mtb hypoxia inh,Mtb bLac sens,PfHsp40 yeast
COC(=O)c1[nH]c2cccc(OC)c2c1NC(=O)CN1CCOCC1,0,0,0,0,52
C=CCC(CC(=O)N(CCO)Cc1ccccc1)C(=O)NCC(OC(=O)C(CC=C)Cc1ccc(F)cc1)c1ccccc1 (stereo unspecified),-,-,0,-,-
Cc1[nH]n(-c2ccccc2)c(=O)c1N=Nc1ccc(Cl)cc1,0,0,0,0,0
Cc1cc(O)c2c(c1O)C(=O)[C@]13C(=C2O)C(=O)[C@@H]2[C@@H](O)[C@H]1[C@@H]1[C@H](O)[C@H]3C(=O)C3=C(O)c4c(O)cc(C)c(O)c4C(=O)[C@]312,-,-,-,0,71
Clc1ccc(C2=Nc3cc(Cl)ccc3OC2)cc1,0,0,0,0,0
CCOC(=O)C1SC2(C(F)F)CC1(O)c1c(c(OC)c3occc3c1OC)O2 (stereo unspecified),0,0,0,0,38.1
CN(C(=O)c1ccc(NC(=O)Cc2ccc(NC(=O)C3CCN(C(=O)C4CCCC4)CC3)cc2)cc1)C1CC1,-,0,0,0,36
Cc1csc2nc(O)c(C(=O)NCCCc3ccccc3)c(=O)n12,0,0,0,0,289
COc1cccc(-c2cc3nc(-c4ccccc4)cc(N4CCCC(O)C4)n3n2)c1 (stereo unspecified),0,0,0,0,72
O=C(/C=C/c1ccccc1[N+](=O)[O-])c1ccccc1Br,0,0,-,0,60
Cn1c(-c2ccccc2)cc2c3no[n+]([O-])c3ccc21,0,0,47.5,0,0
COc1ccccc1C(CNC(=O)CN1C(=O)NC(C)(c2ccc3ccccc3c2)C1=O)N1CCCC1 (stereo unspecified),-,0,30.5,-,0
c1ccc(C2=Nc3ccccc3OC2)cc1,0,0,-,0,50

# Compound activity (PubChem BioAssay)
